Our source for the z-score values is PubChem BioAssay AID1347423 (Functional Genomics Laboratory (NCATS/FGL), 2020).

The whole screen tested about 52,000 sequences, of which about 210 (0.4%) were called active. This is one part of a sample in which actives are shown more often than they occur.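 The calls were made as follows: active = gene whose silencing raises cell survival under the drug, median off-target-corrected z-score across its silencing RNAs 2 or more; inactive = the rest.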

A short description of the assay: Resistance to Poly (ADP-Ribose) Polymerase inhibitor: Gene Identification via Genome-wide siRNA Screen. The note with it: mouse BRCA2 R2336H ES cells, olaparib, CellTiter-Glo viability; active compounds read high. Summed up: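 Genome-wide siRNA screen (3 siRNAs/gene, 20 nM) in mouse ES cells carrying hypomorphic BRCA2 R2336H; olaparib 500 nM added 48 h post-transfection, CellTiter-Glo viability 72 h later. Normalized to plate-median negative control; MAD z-scores, gene median, seed-adjusted.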
As to GCUAAAAGGUAAGUACUUCTT against AB041803, the z-score was 0.00857 (inactive).

As for CCCAUGUUCGAUGGGAAAGTT against Adprt1, the z-score was 0.293 (active). In the case of GCCUUUGUAGGUUCAAGUGTT against 2310001H12Rik, the z-score was 1.78 (inactive). Consider CCAACUCUGUUACAUUAUGTT against Fshprh1, for which the z-score was 0.377 (inactive).

Regarding “GGAGAACGAAAGGAUGAAATT against Rpusd4”, the z-score is -1.09 (inactive). In the case of GCAACAUUAGGAUUUAUAGTT against 1110032E23Rik it was -0.366 (inactive); in that of GGUUUCCAUGGUAACGUGGTT against Tns, 1.17 (inactive); in that of GCAAAAAUUAUGCAGAGCATT against Olfr1443, 2.55 (inactive). For GGCGAAGGUGUAGAAUCUCTT against A830094I09Rik, the z-score was 2.23 (active). Take GCCAGAAUGGACUUGAGAATT against V1re6: the z-score was -0.0714 (inactive). Turning to “GUAUGAUGCACUCCAGUUGTT against Hdac8”, the z-score is -1.38 (inactive). For GCCUUAAGUGGAUUUAGGATT against Hist1h2ae the value was 1.22 (inactive); for GCCAGGAUAUGGAUAUGCATT against 1520401A03Rik, 1.47 (inactive); for GGUAGUGUUAACUAUAUGGTT against Hmgb3, 1.85 (active).

For GCUCAAACAGAUACACGGATT against Ap2a2, the z-score is 0.288 (inactive). Take GCCAGUGAGGCUACUUUCATT against Myo18a: the z-score is -0.423 (inactive).

Take GGCCGACAAGCGAUCAAAATT against AU040829: the z-score was -0.237 (inactive). In the case of CGAAGCUAAAGGAUAUAGATT against 1110025H10Rik, the z-score was 0.236 (inactive).

Take GCAAUGGUUGGUUCAAUAATT against 5730427C23Rik: the z-score was -1.47 (inactive). For the sequence CGAUGUUUUCAUGAACGACTT against 0610012D17Rik, the z-score is 0.421 (inactive). Consider GGAGAACACUUUAAUGCUGTT against 9230106D23Rik, for which the z-score is 0.667 (inactive). Turning to GCCGAAUCCGAACAAAACCTT against Tat, the z-score was 1.35 (active). Take GCAAGUAUUAAGUAUGACGTT against Vps13c: the z-score was 0.194 (inactive). GGCCCUUCCCAAAGUAUUATT against Mup3: the z-score was 0.32 (inactive). As to GGAGCCAUGACUUUUCACUTT against Sec22l1, the z-score was 0.164 (inactive).

For GGCUACGAAACCAGAAGAUTT against Shd, the z-score was 0.117 (inactive).

With GGAUGAACAGGAGAAAGUCTT against Irak2, the z-score was 0.0975 (inactive). Consider GCCCGGUAAAGGUAUCCAUTT against Trp53bp1, for which the z-score is 1.78 (active). Take GGUUGAAUAUUGAAUGGAATT against 9130422G05Rik: the z-score is 0.44 (inactive). With CCCAGAACUAUUCAACACUTT against Sema4g, the z-score was 1.4 (inactive). Take “GCAUGCAUGAUGGAUCUUCTT against Gabrb1”: the z-score was -2 (inactive). Regarding GCUUCACAAGCAGUGUACUTT against Slc37a1, the z-score was 1.96 (active).

With GGUUUUAGAAGGGAAACAUTT against Ppp2r2c, the z-score is -0.761 (inactive). In the case of GGUAUACACAUGAAAACCATT against 3110023B02Rik, the z-score is 2.35 (inactive). Turning to GGAUGGUGACAUGAAAAUCTT against Ifng, the z-score is -0.37 (inactive).

As to GCCUUACUCUCUCAGUCCUTT against D930018N13, the z-score was -1.82 (inactive). Take “GCUGAUGAAGGUGAUACGUTT against Pnma2”: the z-score is 0.0302 (inactive). For GGCAAAAAAAACUGCUAUATT against Gpr128 the value was 0.0555 (active); for “GGUUCUUUAAUAGAACAUGTT against Tyrp1”, -0.207 (inactive); for GCUGUCUGAUUCUGAGGUGTT against Slc6a1, -0.947 (inactive). As to GGUGGUUACAACCGAAGCATT against Fus, the z-score is 2.95 (active). GGACAAAGAAGACUCCCGATT against Dpf2: the z-score was 0.386 (inactive). As for CCUUCAAUUUCAGUUCAGATT against Olfr1388, the z-score was 0.422 (inactive).

For the sequence GGUGUCUUAAAGCUGAAAUTT against E2f5, the z-score was 2.8 (inactive). As for GCCACCUCAAUGAAAGGAGTT against Slc23a1, the z-score is 0.609 (inactive). On to GCUCCUAGGAACUUGGUUATT against Pacsin2, for which the z-score is 2.36 (active). In the case of GGAUAAUGGUAUCUACUUCTT against Cd79b it was -0.408 (inactive); in that of GCGUAUCCCAGAUAUCCGATT against BC064033, 0.0741 (inactive); in that of GCUUUACUUCUUCCUCAUUTT against Olfr924, -0.698 (inactive). In the case of GGCCAAAUCAUGGAUGCAGTT against Comt it was -1.72 (inactive); in that of “CGUCUCUGCUGAGAACAUGTT against Kcnk15”, 2.15 (active). Turning to CCCUUGUGAUGUGGUGAAGTT against Slc25a22, the z-score was -1.58 (inactive). Consider GGGUGCUUAAUAAACAUAATT against Slc22a8, for which the z-score was 1.12 (inactive). Regarding CCGAAAGAACACAAUCUAUTT against Ifi16, the z-score is -0.1 (inactive). With “GCAGCUCCAAAUCCUGUUCTT against Asb16”, the z-score is -1.78 (active). On to GGUGUUCGGUGUCCUGGAATT against Pctp, for which the z-score was -1.75 (inactive). Regarding GGAAAUGCCUUCAGAAAUUTT against Slc9a3r1, the z-score was 0.863 (inactive).

GGCUGUACAGUCAUGCAAGTT against Adamts5: the z-score is 2.62 (active). As to AUUCUGAACACUCCUCGGATT against C630041L24Rik, the z-score was -0.69 (inactive). For GGAAGAGGUUGAGAUCCAATT against Pogk the value was 0.561 (inactive); for GCUAGUGGUAAGUCAACCATT against D6Ertd349e, -0.584 (inactive). Turning to GCCGACGUAGUGACAUUCUTT against Crybb3, the z-score was -1.17 (inactive). In the case of GCCUGUUCCGCCAUUCAUGTT against Fliih it was -1.13 (inactive); in that of GGAGUUGAAGUUUGUGACATT against Acpp, 2.3 (active). For “GGCCAUCAGAUAGUUUAAUTT against AW551984” the value was -0.3 (inactive); for “GGCAUUCUUAUAAAGAAACTT against Ube2q”, 3.88 (inactive). With GGAACAGAAAGCUAUGGAUTT against Surf6, the z-score is -0.706 (inactive). In the case of GACUAGAACAACAGAAAGUTT against Vax2, the z-score is 1.24 (inactive).

Take “GCACGUGGGCUAUUCCUACTT against Gria1”: the z-score was 2.78 (active). For CCCACAAGGUUAAGAUAUATT against Col14a1, the z-score was 0.22 (inactive). As for GGUCAUGGUCUGAGAUUCUTT against Txnl4, the z-score was 0.353 (inactive). Consider CCUUUUUCUGGAUUGGAAUTT against Klrd1, for which the z-score is 1.78 (active). Consider CCUUAAUAAACUAUGCUGCTT against 2810439M11Rik, for which the z-score is -1.83 (inactive). For the sequence UCUCCUUCCUAACUUCAACTT against E030010A14, the z-score was 0.4 (inactive).

Regarding “GGACCUGUUUGAAGAAAAGTT against Gnai2”, the z-score was -0.66 (inactive). In the case of “GCUACGCUAUCCAAAUUCUTT against AF529169” it was -0.118 (inactive). GUUGAGGACUUCUUGCUGGTT against Cmar: the z-score is -1.03 (inactive). In the case of GGAUUUCGACAAUAUGAAGTT against Chrnb2 it was 2.24 (active); in that of GGAAAAGUCCUGUAAAAUUTT against Dmrta1, 0.431 (inactive). As to GCUCAACAGACUCUGUACUTT against Igsf4d, the z-score was 2.89 (inactive). As for GGCUCCACCAAAGCCUGUUTT against 2310066N05Rik, the z-score was -2.31 (inactive). As to “GCAGAUAUUCUCUGUGCAGTT against Ccnf”, the z-score is 2.22 (inactive). Consider CCUCGUUCCUAUCAUUAACTT against Sdccag8, for which the z-score was 0.858 (inactive). GCUGUUGGUUUCUACUCACTT against Adam21: the z-score is 1.43 (active). With CCUCAAGAGAGCUACCGCATT against 1700018C11Rik, the z-score was 0.313 (inactive). In the case of GCCAUUAAUAAUCAGUACUTT against Sh2bpsm1, the z-score is 0.686 (inactive). For “GGGACAGUCUUCAGUGACATT against 0610037L13Rik” the value was -2.25 (inactive); for “CGGGAACUCACCGAAAAGATT against 4921521N14Rik”, 0.566 (inactive); for GGUAUUCUCUAAGAAGGAGTT against Ccbl1, -0.635 (inactive). As for GCAGAGGAUAUAAAACAAGTT against Pde2a, the z-score is 0.234 (active). In the case of GGCUGUAAUGAGGACUGAUTT against Deb1, the z-score was -1.92 (inactive). GCCCUAGAUCAGGAGAUCATT against Rps17: the z-score is -2.58 (inactive).

GGACAGUGUUUACAAACUUTT against Fbxw7: the z-score is 0.328 (inactive). Consider GGCAGCGCAAUGGAUUAGUTT against Chrng, for which the z-score was 1.99 (active).

With GCUACGGAACAAUCACAGCTT against Jarid1d, the z-score was 0.15 (inactive). Turning to GCGAGUCGCUCAUAGUGAATT against AW822216, the z-score is 0.476 (inactive).

GGACUUGUCUUUGACACGCTT against Nt5c2: the z-score is 2.18 (inactive). CCACUUUUAAAGGAAUGUGTT against Ncoa1: the z-score is -0.0128 (inactive).

On to GCCCAUGAAUUUUUACUUATT against C330019G07Rik, for which the z-score was 0.714 (inactive). For GGGCUAAAGUAUAUCCAUUTT against Mapk1, the z-score was 1.14 (active).

Turning to CGAUGUACUGUCUCUUUUGTT against Ywhaz, the z-score was 1.53 (inactive). In the case of “GGAACCAAUAAAUCUGUGCTT against Rfxank” it was 0.27 (inactive). For GGAUUAAUUAAUACUUGGCTT against 3010033P07Rik, the z-score was 0.03 (inactive). Consider GGCUUAUCAGUCCAUGAAGTT against BC022224, for which the z-score was 1.93 (inactive). In the case of GGCUAAUGUAUCGUCUGAGTT against Asb16, the z-score is 0.422 (active). Turning to “GCGAACGAAGCAUAAAUGGTT against Mettl1”, the z-score is -0.126 (inactive).
